Screens deposited in PubChem by National Center for Advancing Translational Sciences (NCATS).
Compounds with a hit are over-represented: about 3.3% of the library has one in this group of screens.
USP1-UAF1 inh = inhibitors of human USP1/UAF1 deubiquitinase; O94782; recombinant USP1/UAF1, Ub-Rhodamine cleavage fluorescence; Potency, µM (highest dose often 57.1 µM), most hits filed as inhibitors; hit rate 0.23% among 390,000; also: nearly all actives have a fitted effect of over 60% in size
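In this screen, compounds sit with the deubiquitinase complex (1nM) for 15 min at room temperature before Ub-Rho is added at 150nM final. Fluorescence rise is then followed for 6 reads every 60 seconds.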
USP2a inh = USP2a (human) protease inhibition; USP2 core, Ub-CHOP2 coupled fluorogenic reporter, 485/531; O75604; hit rate 0.01% among 330,000; AID 463254; Potency, µM (highest dose often 38.3 µM), most hits filed as inhibitors
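USP2 core (10nM final) preincubated 30min RT with compound in 20mM Tris-HCl pH 8.0, 2mM CaCl2, 2mM beta-mercaptoethanol, 0.05% CHAPS; 25nM Ub-CHOP2 plus 25nM reporter substrate added, fluorescence (Ex485/Em531) read after 60min.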
PI5P4Ka inh = inhibitors of human PI5P4K alpha. PI5P4Kalpha enzyme, ADP-Glo luminescence, 60 min; hits give low values. max response, %. hit rate 1.2% among 330,000; active = max response of -50% or lower; inconclusive = between -30% and -50%; inactive = -30% or higher; also: value at the top dose of about 77 µM
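Quantitative HTS of the MLSMR library against PI5P4Kalpha with substrate. ATP added last at 5 microM final; room temperature, 60 minutes. Remaining ATP depleted, ADP converted and read as luminescence.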
WRN helicase inh = blocks human WRN helicase | Q14191 | WRN helicase unwinding, fluorescent forked duplex, kinetic | hit rate 0.46% among 360,000 | AID 651768 | Potency, µM (highest dose often 114 µM), hits mostly inhibitors; also: nearly all actives have a fitted effect of over 55% in size
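WRN at 20 nM final preincubated with compound 15 min at room temperature; reaction started with 100 nM fluorophore/quencher forked duplex oligonucleotide and 2 mM ATP final. Unwinding followed kinetically by red fluorescence (ex 525, em 598 nm).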
PLK1 PBD inh = blocks phosphopeptide binding to human PLK1 polo-box domain. P53350. Plk1 PBD binding of FITC phosphopeptide, fluorescence polarization. Potency, µM, hits mostly inhibitors. hit rate 2.8% among 360,000; also: series mostly up to about 57 µM; nearly all actives have a fitted effect of over 65% in size
Target sequence (P53350 whole entry, looked up, the tested form may be a part): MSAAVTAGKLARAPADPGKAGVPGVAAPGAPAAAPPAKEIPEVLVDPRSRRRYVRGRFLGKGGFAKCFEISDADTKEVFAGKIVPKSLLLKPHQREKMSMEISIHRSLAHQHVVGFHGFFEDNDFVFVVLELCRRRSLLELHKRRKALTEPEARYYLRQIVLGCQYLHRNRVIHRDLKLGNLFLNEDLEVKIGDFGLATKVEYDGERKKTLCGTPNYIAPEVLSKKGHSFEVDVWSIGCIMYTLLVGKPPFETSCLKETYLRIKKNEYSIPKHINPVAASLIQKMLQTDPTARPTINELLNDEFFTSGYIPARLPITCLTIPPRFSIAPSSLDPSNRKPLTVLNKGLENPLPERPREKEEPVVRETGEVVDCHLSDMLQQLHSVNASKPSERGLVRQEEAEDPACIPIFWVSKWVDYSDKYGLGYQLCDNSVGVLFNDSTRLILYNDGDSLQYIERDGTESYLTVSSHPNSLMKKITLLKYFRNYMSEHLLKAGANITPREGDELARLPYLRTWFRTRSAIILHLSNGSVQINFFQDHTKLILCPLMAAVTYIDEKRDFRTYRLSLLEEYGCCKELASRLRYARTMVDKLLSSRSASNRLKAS
Numbers stand for hits; [ ] = dose if it differs, or a comment. Unless noted, calls follow the shape of the dose curve; as a rule, active = well fitted curve in the direction sought with a large enough effect; inconclusive = small, poorly fitted or top-dose-only effect, or another doubt; inactive = no such curve, though single readings can be large; an effect the other way counts as inactive or inconclusive.

For COc1ccc(CNC(=O)CCC2N=C3c4ccccc4N=C(SCC(=O)NCCc4ccc(OC)c(OC)c4)N3C2=O)cc1 (centres undefined) the results were USP1-UAF1 inh inactive.
Screening CCc1ccc(S(=O)(=O)N2CCN(c3ccc(Cl)c(Cl)c3)CC2)cc1 returned USP1-UAF1 inh inactive.
For CCCN1C2=C(C(=O)CC(C)(C)C2)C(c2ccc(F)cc2)C2=C1c1ccccc1C2=O (centres undefined) the results were USP1-UAF1 inh inactive, USP2a inh inactive, WRN helicase inh inconclusive and PLK1 PBD inh 12µM.
`CCCn1c(-c2ccc(OC)cc2)nc2c(=O)n(C)c(=O)[nH]c21` gave USP1-UAF1 inh inactive, USP2a inh inactive, PI5P4Ka inh -51, WRN helicase inh inactive and PLK1 PBD inh inactive.
For COc1cc(C2C(=O)N(C3CCCCC3)CC(=O)N2CCC2=CCCCC2)ccc1OC(C)C (centres undefined) the results were USP1-UAF1 inh inactive.
`CCN1CCc2c(sc(N)c2C(N)=O)C1` gave USP1-UAF1 inh inconclusive, USP2a inh inactive, PI5P4Ka inh inactive, WRN helicase inh inactive and PLK1 PBD inh 21.2µM.
Screening CC(C)(C)c1ccc(C(=O)N2CC(=O)Nc3ccc(F)cc3C2c2ccc(F)cc2)cc1 (centres undefined) returned USP1-UAF1 inh inactive.
`CCc1cccc(NC(=O)CCS(=O)(=O)c2ccc3c(c2)NC(=O)CO3)c1` gave USP1-UAF1 inh inactive, USP2a inh inactive, PI5P4Ka inh inactive, WRN helicase inh inactive and PLK1 PBD inh 27µM.
Screening COc1cc(OC)c(NS(=O)(=O)c2c(C(=O)N3CCC(C)CC3)c(C)n(C)c2C)cc1Cl returned USP1-UAF1 inh inactive.
For Cc1[nH]c(=S)sc1Cc1ccc(Cl)c(Cl)c1 the results were USP2a inh inactive.
For O=C(c1ccco1)n1nc(-c2ccccc2)nc1NCc1ccccc1Cl the results were USP1-UAF1 inh inactive.
COc1ccccc1NS(=O)(=O)c1cc(N)ccc1N1CCCC1 was read as USP1-UAF1 inh inactive, USP2a inh inactive, PI5P4Ka inh inconclusive, WRN helicase inh inactive and PLK1 PBD inh 6.7µM.
For CCC(=O)N1CCc2cc(S(=O)(=O)NCCC(=O)Nc3cc(C)cc(C)c3)ccc21 the results were USP1-UAF1 inh inactive, USP2a inh inactive, PI5P4Ka inh inactive, WRN helicase inh inactive and PLK1 PBD inh 27µM.
Screening O=C1NC(=Nc2cccc(O)c2)S/C1=C\c1cccc([N+](=O)[O-])c1 returned USP1-UAF1 inh inactive, USP2a inh inactive, PI5P4Ka inh -69.8, WRN helicase inh inactive and PLK1 PBD inh inactive.
`NC1=CC(=O)C(=O)c2ccccc21` gave USP1-UAF1 inh 15.8µM, PI5P4Ka inh inactive, WRN helicase inh inactive and PLK1 PBD inh inactive.
For COC1=C(Br)C(=O)c2nc(C)ccc2C1=O the results were USP1-UAF1 inh 25.1µM, PI5P4Ka inh -68.0, WRN helicase inh 50.1µM and PLK1 PBD inh inconclusive.
For CCOC(=O)c1sc2ccccc2c1S(=O)(=O)Nc1ccc(CC)cc1 the results were USP1-UAF1 inh inactive.
COc1ccccc1OCCCOc1cccc(/C=C2\SC(=O)NC2=O)c1 was read as USP1-UAF1 inh inconclusive, USP2a inh inactive, PI5P4Ka inh inconclusive, WRN helicase inh inconclusive and PLK1 PBD inh 21µM.
For Cc1ccc(CNC(=O)Cn2cc(S(=O)(=O)Cc3cccc(Cl)c3)c3ccccc32)cc1 the results were USP1-UAF1 inh inactive.
Screening COc1ccc(/C=C2/C(=O)N(c3nc4ccccc4s3)N=C2CSc2ccc(Cl)cc2)cc1 returned USP1-UAF1 inh inactive, USP2a inh inactive, PI5P4Ka inh -72, WRN helicase inh inactive and PLK1 PBD inh 8.4µM.
For CCOc1ccc(NC(=O)CN2C(=O)COc3ccc(S(=O)(=O)N4CCCC4)cc32)cc1 the results were USP1-UAF1 inh inactive, USP2a inh inactive, PI5P4Ka inh inactive, WRN helicase inh inactive and PLK1 PBD inh inactive.
For C#CCOCCOCCOCCNc1nc(N2CCN(C(=O)CCCCCCCCCCNC(=O)Cn3cc(CCCCCN)nn3)CC2)nc(N2CCN(C(=O)CCCCCCCCCCNC(=O)[C@H]([C@@H](C)CC)n3cc(CCCCCN)nn3)CC2)n1 the results were USP1-UAF1 inh inconclusive, USP2a inh inconclusive, PI5P4Ka inh inconclusive, WRN helicase inh 56µM and PLK1 PBD inh inactive.
Screening N=C1/C(=C\c2coc3ccc(O)cc3c2=O)C(=O)N=C2SC=CN12 returned USP1-UAF1 inh 28µM, USP2a inh inconclusive, PI5P4Ka inh -69, WRN helicase inh 56µM and PLK1 PBD inh inactive.
Screening COc1ccc(C(c2c(O)cc(C)n(Cc3ccco3)c2=O)N2CCN(c3ccccc3)CC2)cc1 (centres undefined) returned USP1-UAF1 inh inactive.
Cc1ccc(-n2c3nc(=O)[nH]c(=O)c-3cc3c(C)nn(-c4ccccc4)c32)cc1Cl was read as USP1-UAF1 inh inactive.
COc1cc(NC(=O)CN2CCN(S(=O)(=O)c3ccc(C(C)C)cc3)CC2)cc(OC)c1 was read as USP1-UAF1 inh inactive, USP2a inh inactive, PI5P4Ka inh inactive, WRN helicase inh inactive and PLK1 PBD inh inconclusive.
`O=C(c1nnsc1S(=O)c1ccc(Cl)cc1)N1CCOCC1` (centres undefined) gave USP1-UAF1 inh inactive, USP2a inh inactive, PI5P4Ka inh inconclusive, WRN helicase inh 25µM and PLK1 PBD inh 1.1µM.
`O=C(CSc1nc2ccc(S(=O)(=O)N3CCOCC3)cc2[nH]1)N1CCOCC1` gave USP1-UAF1 inh inactive, USP2a inh inactive, PI5P4Ka inh inactive, WRN helicase inh inactive and PLK1 PBD inh 2.24µM.
COc1cc(C=C2C(=O)OC(c3ccccc3)OC2=O)cc(Br)c1O (centres undefined) was read as USP1-UAF1 inh inactive, USP2a inh inactive, PI5P4Ka inh inactive, WRN helicase inh inactive and PLK1 PBD inh inconclusive.
Screening Cc1nn(-c2ccccc2)c2sc(C(=O)Nc3cccc(Br)c3)cc12 returned USP1-UAF1 inh inactive.
Cc1ccc(NC(=S)Nn2cnnc2)c(C)c1 was read as USP2a inh inactive.
For O=c1[nH]c2c(s1)C=Nc1ccccc1N2 the results were USP1-UAF1 inh 28.2µM, USP2a inh inconclusive, WRN helicase inh inactive and PLK1 PBD inh 13.4µM.
For CCc1ccc(CN/C=C/C(=O)c2ccc(Br)cc2)cc1 the results were USP1-UAF1 inh inactive, USP2a inh inactive, PI5P4Ka inh inactive, WRN helicase inh inactive and PLK1 PBD inh 23.8µM.
Screening O=C(Nc1nc(-c2ccccn2)cs1)c1cc2ccccc2o1 returned USP1-UAF1 inh inactive, USP2a inh inactive, PI5P4Ka inh inactive, WRN helicase inh inactive and PLK1 PBD inh inactive.
CCOc1cc(/C=N/Nc2ccc(S(=O)(=O)Nc3ccccc3C(=O)O)cc2[N+](=O)[O-])cc(Cl)c1O was read as USP1-UAF1 inh inconclusive, PI5P4Ka inh -69, WRN helicase inh inconclusive and PLK1 PBD inh 7.5µM.
`N#Cc1c(-c2ccco2)nc(SCc2ccc(F)cc2)[nH]c1=O` gave USP1-UAF1 inh inactive, USP2a inh inactive, WRN helicase inh inactive and PLK1 PBD inh 23.8µM.
